Screens: PubChem BioAssay, National Center for Advancing Translational Sciences (NCATS)
Hits are enriched below; roughly 11% of the tested compounds scored in any of these assays.
G9a inh – inhibitors of human histone lysine methyltransferase G9a | Q96KQ7 | G9a H3K9 monomethylation, AlphaScreen, 2 h | Potency, µM (titrated, usually from 102 µM), inactives show at the highest dose activity, negative = inhibition, most hits filed as inhibitors | hit rate 8.8% among 350,000 | AID 504332; further: on the % scale 0 is the no-effect control and ±100 the full control effect; nearly all actives have a fitted effect of over 75% in size
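G9a (20 nM) preincubated 15 min RT with compounds, then 500 nM biotinylated H3K9 peptide and 20 uM SAM added; 2 h RT reaction. Monomethyl-H3K9 product detected by AlphaScreen with anti-H3K9me1 antibody, streptavidin donor and anti-rabbit IgG acceptor beads.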
JMJD2A Tudor inh – blocks the human JMJD2A Tudor domain; O75164; AlphaScreen JMJD2A-Tudor / H3K4me3 peptide binding; hit rate 4.4% among 390,000; Potency, µM (doses to about 114 µM), inactives show top-dose activity change, negative = inhibition, actives largely listed as inhibitors; further: on the % scale 0 is the no-effect control and ±100 the full control effect; nearly all actives have a fitted effect of over 50% in size
Target sequence (O75164 whole entry, looked up, the tested form may be a part): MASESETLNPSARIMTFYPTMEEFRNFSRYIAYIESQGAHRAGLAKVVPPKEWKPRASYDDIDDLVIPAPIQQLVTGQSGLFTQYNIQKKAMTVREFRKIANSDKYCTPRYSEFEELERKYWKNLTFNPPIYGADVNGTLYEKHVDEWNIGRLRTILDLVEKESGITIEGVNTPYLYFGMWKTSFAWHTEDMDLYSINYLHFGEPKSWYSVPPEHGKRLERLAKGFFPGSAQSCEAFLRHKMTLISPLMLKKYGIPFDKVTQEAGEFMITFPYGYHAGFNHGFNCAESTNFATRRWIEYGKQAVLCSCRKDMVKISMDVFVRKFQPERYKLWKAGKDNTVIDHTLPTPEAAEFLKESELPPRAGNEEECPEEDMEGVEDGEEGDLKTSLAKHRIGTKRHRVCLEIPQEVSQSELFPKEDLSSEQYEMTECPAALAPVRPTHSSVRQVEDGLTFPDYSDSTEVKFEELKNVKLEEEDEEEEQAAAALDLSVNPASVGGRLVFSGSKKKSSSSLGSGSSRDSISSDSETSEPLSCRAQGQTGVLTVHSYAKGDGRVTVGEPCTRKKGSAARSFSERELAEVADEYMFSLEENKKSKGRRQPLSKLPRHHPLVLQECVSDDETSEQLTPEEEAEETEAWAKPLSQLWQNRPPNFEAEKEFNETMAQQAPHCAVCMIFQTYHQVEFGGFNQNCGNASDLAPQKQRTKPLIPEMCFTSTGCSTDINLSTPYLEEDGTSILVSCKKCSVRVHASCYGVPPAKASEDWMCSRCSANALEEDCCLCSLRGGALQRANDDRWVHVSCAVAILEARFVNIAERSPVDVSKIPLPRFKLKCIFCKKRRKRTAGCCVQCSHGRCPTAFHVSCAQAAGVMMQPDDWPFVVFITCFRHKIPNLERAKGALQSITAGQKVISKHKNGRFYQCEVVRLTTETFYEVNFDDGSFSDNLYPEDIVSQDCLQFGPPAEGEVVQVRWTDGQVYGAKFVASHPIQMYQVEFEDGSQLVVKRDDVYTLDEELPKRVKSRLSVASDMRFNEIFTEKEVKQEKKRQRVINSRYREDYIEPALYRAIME
PLK1 PBD block – blocks phosphopeptide binding to human PLK1 polo-box domain; Plk1 PBD binding of FITC phosphopeptide, fluorescence polarization; hit rate 2.8% among 360,000; Potency, µM, for inactives: max response, negative = inhibition, hits mostly inhibitors; AID 720504; P53350; further: series mostly up to about 57 µM; on the % scale 0 is the no-effect control and ±100 the full control effect; nearly all actives have a fitted effect of over 65% in size
VDR inhibitor – vitamin D3 receptor (human) inhibition | VDR-SRC2-3 peptide fluorescence polarization, 2 h | Potency, µM, without a hit: max response, negative = inhibition, most hits filed as inhibitors | P11473 | hit rate 0.93% among 400,000; further: on the % scale 0 is the no-effect control and ±100 the full control effect
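The screen uses fluorescence polarization to detect compounds that interfere with recruitment of the SRC2-3 coactivator peptide to VDR; plates are read after 2 h at room temperature.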
BAZ2B inh – blocks human BAZ2B; Potency, µM (top dose mostly 114 µM), for the others: top-dose activity change, negative = inhibition, usual class: inhibitors; AlphaScreen BAZ2B-H3K14Ac peptide displacement; hit rate 4.4% among 360,000; further: on the % scale 0 is the no-effect control and ±100 the full control effect; nearly all actives have a fitted effect of over 60% in size
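BAZ2B 50 nM plus b-H3(5-23)K14Ac 50 nM, PBS pH 7.4/0.01% Tween-20, 30 min RT; compound added (max 110 uM), 30 min RT; streptavidin donor/Ni-chelate acceptor beads 10 ug/mL final, 20 min dark; AlphaScreen read.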
HP1b binding inh – blocks HP1-beta chromodomain binding to methylated histone tails | P83916 | AlphaScreen HP1-beta / biotin-H3K9me3 peptide binding | Potency, µM (series often up to 114 µM), without a hit: top-dose activity change, negative = inhibition, most hits filed as inhibitors | hit rate 0.56% among 390,000 | AID 540317; further: nearly all actives have a fitted effect of over 70% in size
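Compound inhibition of the preformed complex between 50 nM HP1-beta and 50 nM biotinylated H3K9me3 peptide was read by AlphaScreen. Buffer was PBS pH 7.4 with 0.01% Tween-20. Incubations ran 30 min at room temperature, with 10 ug/mL donor/acceptor beads.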
* = called active by the depositor; ? = inconclusive; . = no result shown; [ ] = remark or other dose. The call rests on the fitted dose curve; in most records, active means well fitted curve in the direction sought with a large enough effect; inconclusive means small, poorly fitted or top-dose-only effect, or another doubt; inactive means no such curve, though single readings can be large; an effect the other way counts as inactive or inconclusive. Potency means the concentration at half of the fitted maximal effect.

SMILES | G9a inh | JMJD2A Tudor inh | PLK1 PBD block | VDR inhibitor | BAZ2B inh | HP1b binding inh
COc1ccc(C(c2nnnn2C(C)(C)C)N2CCN(c3nc4ccccc4s3)CC2)cc1OC (stereo not given) | -41% | 14%[11.4 µM] | -28% | 9% | 79µM* | -11%
COc1ccccc1NCCC(=O)OCC(=O)NC1CCCCC1 | 3.5µM* | -8% | 3% | 7% | -29% | 14%
CCCN1CCC(NC(=O)CC2C(=O)NCCN2Cc2cccc(OC)c2)CC1 (stereo not given) | 19% | -15% | -7% | -15% | 10% | 26%
NS(=O)(=O)c1ccc(NC(=S)NC2CCCCC2)cc1 | 25µM* | -14% | 11µM* | ? | -29% | -4%
Cc1cccc(NS(=O)(=O)c2ccc3c(c2)oc(=O)n3C)c1C | 16%[59 µM] | -16% | -8% | 2% | -20% | 29%
S=C(NN=C(C1CC1)C1CC1)Nc1ccccc1 | 5.6µM* | 50µM* | ? | -7% | -6% | -10%
CCOC(=O)N1CCN(S(=O)(=O)c2ccc(C(=O)NNc3nc4ccc(Cl)cc4s3)cc2)CC1 | 79µM* | -25% | -20% | -11% | -6% | 23%
O=C(Cn1nnc(-c2ccccc2)n1)NNC(=O)c1ccc(Br)cc1 | 16% | -14%[11.4 µM] | -17% | 13% | -21% | 3%
CSCCC(C(=O)O)N1C(=O)c2ccc(C(=O)O)cc2C1=O (stereo not given) | 25µM* | 79µM* | -7% | 23% | -10% | 21%
COc1cc(C(=O)N/C(=C\c2cn(C)c3ccccc23)C(=O)NCCN2CCOCC2)cc(OC)c1OC | . | -28% | -18% | 9% | -23% | 28%
CC(=O)Nc1nc(-c2ccc3c(c2)CC(C)N3C(=O)C2CC2)c(C)s1 (stereo not given) | 25µM* | -32% | -16% | -6% | ? | ?
COC(=O)C1=CN(c2ccc3c(c2)OCO3)C(N)=C(C#N)C1c1ccccc1 (stereo not given) | . | . | -12% | . | . | .
O=C(CSc1ccc2nnc(-c3ccncc3)n2n1)N1CCc2ccccc21 | ? | . | . | . | 8% | .
Cc1n[nH]c(C)c1Sc1ccccc1N=Cc1cc(Cl)cc([N+](=O)[O-])c1O | ? | ? | ? | -3% | -10% | -11%
CC[N+](CC)(CC)CCCCOc1ccc2c(c1)C(=O)c1cc(OCCCC[N+](CC)(CC)CC)ccc1-2 | ? | 35µM* | -3% | 9% | -33% | -6%
COc1ccc(/C(C)=N/NC(=O)c2nnn(-c3nonc3N)c2-c2ccccc2)cc1 | 50µM* | -7% | -5% | -5% | ? | 26%
Cc1cccc(CCNC(=O)CC2C(=O)NCCN2Cc2ccccc2C)n1 (stereo not given) | 50µM* | -13% | -5% | -11% | 8% | 43%
Cc1cc(Cl)ccc1NC(=S)N1CCN(C(=O)c2ccco2)CC1 | 6%[12.7 µM] | -16% | -12% | -15% | -8% | 10%
O=C1CCCN1Cc1ccccc1 | . | -12% | -7% | -18% | 15% | 40%
CC(NC(=S)NC1CCC(C(C)(C)C)CC1)c1ccccc1 (stereo not given) | 82% | -12% | 2% | 4% | -26% | 42%
CCCN(CC(=O)Nc1ccccc1C)C(=O)CSc1ccccc1C | -7%[12.7 µM] | -3% | -8% | 0% | 8% | 28%
Clc1ccc(Cl)c(OCCN2CCCC2)c1 | 50µM* | 32µM* | -3% | -6% | ? | ?
O=C(CSc1nnc(CNc2cccc(Cl)c2)o1)OC1CCCCC1 | 37%[59 µM] | 23% | -7% | 13% | 15% | 45%
Cc1ccccc1/C=N/Nc1ccc(Cl)nn1 | 10µM* | -13% | -12% | 13% | -27% | 43%
Nc1nc2c(s1)COc1ccccc1-2 | 32µM* | -32% | 19µM* | ? | -26% | ?
SMILES | G9a inh | JMJD2A Tudor inh | PLK1 PBD block | VDR inhibitor | BAZ2B inh | HP1b binding inh
COc1cccc(NC(=O)NC2(C(F)(F)F)Oc3ccccc3O2)c1 | 3.5µM* | 71µM* | -8% | 11% | 11% | 20%
COc1ccc(-c2csc3nc(-c4cccnc4)nc(N4CCC(C(N)=O)CC4)c23)cc1OC | ? | -29% | ? | 0% | -32% | 4%
CCn1cc(/C=C(\NC(=O)c2ccc(OC)cc2)C(=O)NCCCn2ccnc2)c2ccccc21 | -4%[59 µM] | ? | 5% | 4% | ? | -10%
CC1=CS(=O)(=O)CC1Sc1nc2ccccc2[nH]1 (stereo not given) | 79µM* | -35% | -8% | -11% | -6% | 24%
O=C(NC(=S)Nc1ccccc1N1CCCC1)c1ccco1 | . | ? | ? | -3% | 40µM* | ?
O=[N+]([O-])/C(C(Cl)=C(Cl)Cl)=C(\Sc1ccccc1)N1CCCCC1 | 40µM* | ? | -27% | -29% | ? | -10%
CCCCC(=O)NC(c1ccc(C(C)C)cc1)c1ccc2cccnc2c1O (stereo not given) | 34%[59 µM] | -15% | -6% | ? | -10% | 54%
COc1cc2ccnc(Cc3cccc(OC)c3OC)c2cc1OC | 1% | 79µM* | 27µM* | -14% | -13% | 14%
O=C1NC(=O)/C(=C\c2ccccc2Oc2ccc(F)c(F)c2)S1 | -3%[59 µM] | -21% | 27µM* | -9% | -28% | -1%
CCc1cc(C(=O)N2CCCC(CNC(=O)c3ccc(-c4ccccc4)cc3)C2)no1 (stereo not given) | -2% | -6% | -1% | -5% | 0% | 45%
COc1ccc(-c2cc(C(=O)OCC(=O)c3c(N)n(C)c(=O)n(C)c3=O)c3ccccc3n2)cc1 | 8% | 13% | -12% | 0% | -14% | 56%
CC1=C(C(=O)N2CCCCCC2)CC(CC(=O)NC2CCCCC2)C(=O)N1Cc1ccc(C(C)(C)C)cc1 (stereo not given) | . | . | -12% | . | . | .
O=[N+]([O-])c1ccc(N/N=C/c2cccc(O)c2O)cc1 | -10%[0.501 µM] | ? | 27µM* | ? | ? | -10%
CCC(C)c1cc([N+](=O)[O-])cc([N+](=O)[O-])c1OC(C)=O (stereo not given) | . | . | . | -6% | . | .
CN1CCN(C(=O)CSc2nnc(COc3ccc(Cl)cc3)o2)CC1 | 12% | 5% | -4% | -2% | 8% | 2%
